YB-1 expr inh: YB-1 expression inhibition. U2OS, qRT-PCR YB-1 vs CDIP delta delta Cp, 16 h; hits give high values; zero = DMSO, each unit about twofold. delta delta Cp (YB-1 minus CDIP) (no concentration beside the values). 0.37% of 30,000 active;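 active = delta delta Cp rounded down to an integer at or above 3, about 3 SD of DMSO wells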;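 note: higher means less YB-1 transcript or more CDIP transcript relative to DMSO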
NOMO-1 viab: STK33 inhibitor candidate reducing NOMO-1 cell viability; NOMO-1 AML viability, CellTiter-Glo luminescence, 72 h; inhibition, % (no concentration beside the values); 7.5% of 37,000 active; AID 2330; in the data active = inhibition above about 80%
Hedgehog inh: Sonic Hedgehog pathway inhibition | Shh-LIGHT2 Gli-luciferase reporter, 30 h | inhibition, % (concentration not given with the values) | 2.1% of 22,000 active | AID 2313;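 active = mean inhibition across valid replicates above about 65%, limit read from the data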;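 note: pathway switched on by Shh-conditioned medium diluted 1 in 25 in low serum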
MITF inhib: blocks MITF activity. TRPM1 promoter luciferase, luminescence, 24 h. 0.28% of 37,000 active. AID 2240. inhibition, % (concentration not given with the values); in the data active = inhibition above about 85%;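 note: human melanocyte line stably carrying TRPM1 promoter luciferase reporter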
PD-1 reversal: activators reversing PD-1 mediated T-cell inhibition; 29,000 tested, under 10 active; primary human CD4 T cells, PD-L1 beads, CellTiter-Glo 96 h; AID 2316; activation, % (no concentration beside the values); call rule not given here;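 note: 0% = median vehicle wells and 100% = positive control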
The depositor's hits bear a star; ? = inconclusive; / = no result shown; ! = a repeat was not active. An excerpt weighted towards active compounds, which were near 7.4% of everything screened.

SMILES	YB-1 expr inh	NOMO-1 viab	Hedgehog inh	MITF inhib	PD-1 reversal
NCC(=O)Nc1ccc(Br)cc1C(=O)c1ccccc1	/	4	/	-125	/
O=c1c2ccccc2nc(CSc2ncnc3ccccc23)n1-c1ccccc1F	/	?	/	71	-9
CN[C@@H]1C[C@@]2(C)O[C@@H]([C@@H]1OC)n1c3ccccc3c3c4c(c5c6ccccc6n2c5c31)C(=O)NC4	-0.37	114*	103*	101*	/
NC1=C(C(=O)OCc2ccccc2)C2(C(=O)Nc3ccc(Br)cc32)C2=C(O1)C(=O)CCC2 (stereo not drawn)	-0.37	45	-16	10	-2
CC(C)(C)NC[C@H](O)COc1cccc2[nH]c(C#N)cc12	0.23	1	8	-7	9
COC1CC(OC2CCC3(C)C(CCC4C3CCC3(C)C(C5=CC(=O)OC5)C(OC(C)=O)CC43O)C2)OC(C)C1OC1OC(COC2OC(CO)C(O)C(O)C2O)C(O)C(O)C1O (stereo not drawn)	0.66	110*	3	20	-7
CC(=O)OC[C@]12C[C@H](O)C(C)=C[C@H]1O[C@@H]1[C@H](O)[C@@H](OC(C)=O)[C@@]2(C)[C@]12CO2	1.2	123*	96*	90*	-5
CC(C)(C)c1cc(C=C(C#N)C#N)cc(Br)c1O	0.67	57	88*	78	0
CC1=CC2OC3[C@H](O)C[C@@](C)([C@]34CO4)[C@@]2(CO)[C@H](O)C1=O (stereo partly drawn)	-0.12	123*	40	72	-8
CN1Cc2c(ccc3c2OCO3)C2C(O)Cc3cc4c(cc3C21)OCO4 (stereo not drawn)	-0.8	104*	82*	23	/
COc1ccccc1OCCCn1cc(C(=O)C(C)(C)C)c2ccccc21	/	37	/	13	-2
Cc1ccc(N2C(=O)NC(=O)C(CCc3ccccn3)(Cc3cccs3)C2=O)cc1 (stereo not drawn)	/	16	/	0	/
C=CCN1CCc2cccc3c2[C@H]1Cc1ccc(O)c(O)c1-3	-0.076	114*	-17	-9	/
C[C@@H]1CC([C@H](O)CC2CC(=O)NC(=O)C2)C(=O)[C@@H](C)C1 (stereo partly drawn)	-0.021	141*	68*	55	-8
C=C(CO)C(=O)O[C@H]1C/C(C)=C\CC/C(CO)=C\[C@H]2OC(=O)C(=C)[C@H]12	-8.4	122*	7	-15	-18
COc1cc(C(=O)O[C@H]2[C@@H]3C=CO[C@@H](O[C@@H]4O[C@H](CO)[C@@H](O)[C@H](O)[C@H]4O)[C@@H]3[C@@]3(CO)O[C@@H]23)ccc1O	1	-14	-26	-17	3
CCC(C)(O)C(=O)O[C@H]1C(=O)O[C@@H]2C[C@H]3C(C)=CC(=O)[C@@H](O)[C@]3(C)[C@H]3[C@@]4(O)OC[C@]32[C@@H]1[C@@H](C)[C@H]4O (stereo partly drawn)	0.74	124*	67*	92*	-7
CC1(C)C(=O)C=C[C@@]2(C)C1C(=O)C(=O)[C@]1(C)C2CC[C@@]2(C)[C@H](c3ccoc3)C[C@H]3O[C@]321 (stereo partly drawn)	0.45	108*	-14	108*	/
CC(C)c1cc2c(cc1O)[C@@]1(C)CCCC(C)(C)[C@@H]1CC2	-0.26	?	-5	-12	-3
CC1(C)C(C(=O)Nc2ccc(S(=O)(=O)c3ccc(NC(=O)C4C(C)(C)C4(C)C)cc3)cc2)C1(C)C	-0.00045	-2	-20	-9	2
C=C1C([C@]2(C)C(CC(=O)OC)[C@@](C)(COC(C)=O)OC(=O)C[C@@H]2OC(C)=O)[C@@H](OC=O)[C@H](OC(=O)C(OC(C)=O)C(C)CC)[C@@]2(C)[C@H](c3ccoc3)CC(=O)C12O (stereo partly drawn)	-0.17	-3	-17	5	/
COc1cc2c(c(OC)c1OC)-c1cc3c(cc1[C@H](OC(C)=O)[C@H]1COC(=O)[C@@H]1C2)OCO3	-0.4	107*	83*	26	-9
CC[C@@]1(O)C(=O)OCc2c1cc1n(c2=O)Cc2cc3c(O)cccc3nc2-1	1.4	119*	68*	66	/
Cc1cc(OC(=O)c2cccs2)c2c3c(c(=O)oc2c1)CCC3	0.41	9	-9	-8	0
CC(C)[C@H]1C(=O)O[C@H](C(C)C)C(=O)N(C)[C@@H](C(C)C)C(=O)O[C@H](C(C)C)C(=O)N(C)[C@@H](C(C)C)C(=O)O[C@H](C(C)C)C(=O)N1C	-0.19	119*	22	75	0
SMILES	YB-1 expr inh	NOMO-1 viab	Hedgehog inh	MITF inhib	PD-1 reversal
O=C(CC[N+](=O)[O-])OC[C@H]1O[C@@H](O)[C@H](OC(=O)CC[N+](=O)[O-])[C@@H](OC(=O)CC[N+](=O)[O-])[C@@H]1OC(=O)CC[N+](=O)[O-]	0.29	106*	41	9	/
C[C@@H]1O[C@@H](O[C@@H]2C=C3CC[C@@H]4C(CC[C@]5(C)[C@@H](c6ccc(=O)oc6)CC[C@]45O)[C@@]3(C)CC2)[C@H](O)[C@H](O)[C@H]1O (stereo partly drawn)	1.8	108*	23	20	-16
O=C1NC(=O)C(=Cc2cn(Cc3ccccc3)c3ccccc23)C(=O)N1	-0.37	126*	-8	-1	-2
CCn1cnc2c(Nc3cccc(Cl)c3)nc(N[C@@H]3CCCC[C@@H]3N)nc21	-0.6	100*	73*	51	3
CC(=O)OC1CCC2(C)C(=CCC3C4CCC(=O)C4(C)CCC32)C1 (stereo not drawn)	0.23	10	-9	-2	0
C=C1[C@@H](C)[C@H]2[C@H](Cc3ccccc3)NC(=O)[C@]23OC(=O)/C=C\[C@H](O)CCC[C@@H](C)C/C=C/[C@H]3[C@@H]1O	0.46	120*	65*	21	-13
C/C=C(/C)C(=O)OC1CCN2CC=C(COC(=O)C(O)(C(C)O)C(C)(C)O)C12 (stereo not drawn)	-0.086	4	-3	9	4
CC1=CC2/C=C(\C)CCC(O)C(O)/C=C/C(=O)C23C(=O)NC(CC(C)C)C3C1C (stereo not drawn)	1.1	121*	71*	89*	-37
C[C@]12CC[C@H](O)C[C@H]1CCC1C2CC[C@]2(C)[C@@H](C3=CC(=O)OC3)[C@@H](O)C[C@]12O (stereo partly drawn)	0.42	97*	-47	-9	/
C[C@@H]1CCOC(=O)C=CC=CC(=O)O[C@@H]2C[C@H]3O[C@@H]4C=C(CO)CC[C@]4(COC(=O)[C@H]1O)[C@]2(C)[C@]31CO1	-0.37	-2	-6	-4	0
COc1ccccc1OCCCn1cc(C(=O)c2ccccc2)c2ccccc21	/	0	/	9	/
O=C(/C=C/c1ccccc1)OCC1OC(OC2OC=CC3C(O)C4OC4(CO)C23)C(O)C(O)C1O (stereo not drawn)	-0.59	1	-15	-9	1
COc1ccc(CC2(CCc3ccncc3)C(=O)NC(=O)N(c3cccc(C)c3)C2=O)c(OC)c1 (stereo not drawn)	/	17	/	-24	/
CCOC(=O)C1=C(N)Oc2c(c(=O)oc3ccccc23)C12C(=O)N(CC(=O)OC)c1ccccc12 (stereo not drawn)	-0.56	6	-9	5	0
Cn1cnc(-n2oo2)c1C#N	-0.59	19	-38	29	4
O=C(Cn1cc(C(=O)c2ccccc2)c2ccccc21)Nc1ccc(F)cc1	/	49	/	38	0
CO[C@H]1[C@H](O)[C@H](O[C@H]2CC[C@]3(C)C4CC[C@]5(C)C(C6=CC(=O)OC6)CC[C@]5(O)C4CC[C@@H]3C2)O[C@@H](C)[C@@H]1O (stereo partly drawn)	-0.17	110*	-5	21	/
CC(=O)OC[C@]12CCC(C)=C[C@H]1O[C@@H]1[C@H](O)[C@@H](OC(C)=O)[C@@]2(C)[C@]12CO2	0.61	109*	109*	92*	-10
